Assay outcomes from PubChem.
USP8 block: blocks human USP8 ubiquitin-rhodamine cleavage; inhibition, % at 20 µM; AID 1645853; purified USP8, Ub-rhodamine cleavage fluorescence, 30 min; 4.2% of 47,000 active
USP17 block: inhibitors of human USP17 deubiquitinase; A8MUK1; purified USP17, Ub-rhodamine cleavage fluorescence, 3 h; inhibition, % at 50 µM; 6.5% of 47,000 active; AID 1645855
USP30 inh: human USP30 deubiquitinase inhibition; Q70CQ3; purified USP30, Ub-rhodamine cleavage fluorescence; inhibition, % at 25 µM; 5.3% of 47,000 active; AID 1645860
* hit, by the source's call; i = inactive; x = not tested or not shown. Only some compounds are listed: those with a hit (about 12% of all), similar ones and a draw of the others. Rule as the data show it: active = inhibition above about 30%; inactive = the rest.

SMILES | USP8 block | USP17 block | USP30 inh
Cc1sc(NC(=O)c2ccc3ccccc3c2)nc1-c1ccc2c(c1)CCN2C(=O)c1ccccc1F | 4 | 7 | 13
O=C(Nc1nc2c(s1)CN(C(=O)c1ccco1)CC2)C1CCCO1 (stereo unspecified) | -9 | -35 | -83
CS(=O)(=O)c1cccc(-c2nnc(NC(=O)c3ccc(Cc4ccccc4)cc3)o2)c1 | 35* | 5 | 35*
COc1ccc(NC(=O)CS(=O)(=O)c2[nH]c(-c3ccc(F)cc3)nc2-c2ccccc2)cc1Cl | -4 | 27 | -8
O=C(Nc1ccc(CN2CCOCC2)cc1)C1CCCN(c2ncccn2)C1 (stereo unspecified) | 7 | 0 | 14
O=C(NCc1nnc(SCC(=O)N2CCc3ccccc32)o1)c1cccs1 | -2 | 2 | -1
Cn1c(COc2cccc3cccnc23)nnc1SCC(N)=O | 2 | -8 | -20
Cc1ccc2[nH]c3c(=O)n(Cc4ccc(N(C)C)cc4)cnc3c2c1 | 88* | 10 | 16
CCCOc1ccc(CNC(=O)C2CCN(c3ccncc3)CC2)cc1 | -14 | -6 | -6
COc1ccc(-n2nnc(C(=O)Nc3nc(C)c(C)s3)n2)cc1 | 0 | 48* | 34*
Cc1nnc(SCC(=O)Nc2ccc3[nH]c(=O)[nH]c3c2)n1-c1ccccc1 | -33 | 34* | -13
CC(=O)Nc1cccc(NC(=O)c2sc3nc(-c4ccccc4)cn3c2C)c1 | 0 | 47* | x
COc1ccccc1N1CCN(C(=O)CCc2c(C)c3ccc(O)cc3oc2=O)CC1 | -63 | -20 | -19
COCCCNC(=O)c1ccc(Cn2c(=O)c3ccccc3n(CC(=O)Nc3ccc4c(c3)OCCO4)c2=O)cc1 | 32* | -1 | -4
CCC/C=C\C#CC/C=C\CCCCCCCC(=O)O | -15 | 63* | -87
O=S(=O)(c1ccccc1Cl)N1CCN(CCOc2ccccc2)CC1 | -13 | 0 | -10
COc1ccc(CCC(=O)Nc2cccc3ccccc23)cc1OC | 26 | 1 | 26
CC(CN=C1NS(=O)(=O)c2ccccc21)c1ccccc1 (stereo unspecified) | 29 | 14 | 16
Cc1ccc2[nH]c(=O)c(-c3nc4ccccn4c3NCc3ccccc3)cc2c1 | 1 | 17 | -11
O=C1CC[C@H](O)c2cccc(O)c21 | 0 | 6 | 3
c1ccc2c(Cc3nc(-c4ccncc4)no3)cccc2c1 | 0 | -22 | -24
COc1ccccc1NS(=O)(=O)c1cc(NC(=O)CCC(=O)c2ccc(F)cc2)ccc1C | -19 | -121 | -103
Cc1cc2c3c([nH]c2cc1S(=O)(=O)NCc1ccc2c(c1)OCO2)CCCC3=O | 0 | 0 | -39
COc1cccc(O[C@@H]2C[C@@H](NC(=O)c3cncn3C)[C@H](N3CCCC3)[C@H]2O)c1 | 11 | 12 | 15
CSc1nnc(-c2csc(-c3cccc(C(F)(F)F)c3)n2)n1C | 13 | 68* | 94*
SMILES | USP8 block | USP17 block | USP30 inh
Cc1ccc(-c2csc3ncnc(NCCCN4CCOCC4)c23)cc1 | 2 | 0 | 14
Cc1cnc(-c2nccnc2C2CCCN(Cc3ccccc3)C2)[nH]1 (stereo unspecified) | 2 | -13 | -5
O=C(Nc1cnc2ccccc2c1)Nc1ccccc1Cl | 4 | 55* | x
O=C(Nc1ccc(-n2cccc2)cc1)c1ccc(Cl)cc1 | 18 | -23 | 7
Cc1ccc2nnc(-c3ccccc3)c(C(=O)N3CCN(c4ccccn4)CC3)c2c1 | -3 | 50* | 5
COC(=O)c1c(C(=O)OC)c(-c2ccccc2)n(C)c1-c1ccccc1 | 8 | 19 | 21
CCc1nnc(-c2nnc(NC3CCN(C)CC3)c3ccccc23)o1 | 3 | 12 | 32*
O=C(C1Cn2ccnc2C2(CCN(S(=O)(=O)c3ccccc3)CC2)O1)N1CCCCC1 (stereo unspecified) | -49 | -29 | -49
CN(Cc1ccccc1)c1ncc(C(=O)O)c(-c2ccncc2)n1 | -11 | -2 | -11
CN1C(=O)COc2ccccc2CCCC[C@@H]2[C@H]1CCCN2C(=O)CC1CCOCC1 | -15 | -14 | -8
c1ccc2c(c1)nc(NC1CC1)c1nncn12 | -5 | -46 | -151
Cc1ccc(N(CC(=O)N2CCN(Cc3ccccc3)CC2)S(=O)(=O)c2cccs2)cc1 | -6 | 0 | 13
Cc1cccc(C(=O)N2CCc3cnn(C)c3C2COCC2CC2)n1 (stereo unspecified) | -8 | -10 | -29
N#Cc1ccccc1OCC(=O)NCc1ccc2c(c1)OCO2 | -16 | -13 | -20
O=C(c1c(F)cccc1F)N1CCC[C@@H](Cn2nnc(-c3ccncc3)n2)C1 | 5 | 0 | 13
O=C(Cn1cc(S(=O)(=O)Cc2ccc(Cl)cc2)c2ccccc21)N1CCCCC1 | 3 | 3 | 75*
COc1ccc(C2c3c(-c4ccccc4O)n[nH]c3C(=O)N2CCc2ccc(OC)c(OC)c2)cc1 (stereo unspecified) | 61* | 28 | 5
O=C(Cc1ccccc1)NCCc1ccccc1 | 1 | -1 | -53
Fc1ccc(-c2[nH]ncc2CN2CCN(c3ccccn3)CC2)cc1 | 1 | -3 | 12
CC(=O)Nc1cccc(C(=O)Nc2ccc(N3CCCC3=O)cc2)c1 | 3 | 13 | 25
Cc1ccc(CN2CC[C@@H]3[C@H]2C(=O)NC[C@H](CCC(=O)N2CCOCC2)N3C)cc1 | 12 | -37 | -13
CC(NC(=O)c1cc([N+](=O)[O-])ccc1N1CCCCC1)C12CC3CC(CC(C3)C1)C2 (stereo unspecified) | 2 | 0 | -16
Cc1ccc(NC(=O)Cn2cnc3c(nnn3-c3ccc(Cl)cc3)c2=O)cc1 | -5 | -9 | -41
Cc1cc(=O)n2c(n1)NC(N1CCN(c3ccccc3)CC1)=NC2c1cccnc1 (stereo unspecified) | 11 | 11 | 11
CC(C)NC(=O)CN1CCC2(CCC1=O)CC(=O)c1ccccc1O2 (stereo unspecified) | 10 | 9 | 20
SMILES | USP8 block | USP17 block | USP30 inh
O=C(CSc1ccc(-c2cccc([N+](=O)[O-])c2)nn1)Nc1cccc(F)c1 | 70* | 79* | 45*
COc1ccc(C(C(=O)NCc2ccccc2)N(C(=O)CCN2CCc3ccccc32)c2ccc3c(c2)OCO3)cc1 (stereo unspecified) | 23 | -10 | -91
CC(C)(C)C(=O)c1cn(CC(=O)N2CCCc3ccccc32)c2ccccc12 | 7 | 4 | 12
CCN(CCCNC(=O)c1ccc(Cn2c(=O)[nH]c3ccccc3c2=O)cc1)c1ccccc1 | 6 | 59* | 3
CCOC(=O)c1ccc(NC(=O)Cn2c(=O)n(CC(=O)NCCc3ccc(OC)c(OC)c3)c(=O)c3sccc32)cc1 | 13 | 25 | 66*
O=C(COc1ccccc1-c1nnc(-c2ccccc2)o1)Nc1ccc(F)cc1F | 32* | 84* | 35*
COc1ccccc1NC(=O)Cn1nc2ccc(C(=O)Nc3ccc(C)cc3)cn2c1=O | 24 | -70 | -326
CC(C)(C)C(=O)CSc1nnc(-c2ccccn2)s1 | 8 | 8 | 25
O=S(=O)(Nc1ccccc1CCc1nc2ccccc2[nH]1)c1ccccc1F | -34 | -3 | 6
